Results taken from publication PMC4336329 (PLoS ONE, 2015).
In all, about 310,000 compounds went through this assay and about 2,200 (0.71%) showed an effect of 50% or more. The effect is printed as a negative number. The entries come from a sample that favours strong results as a whole.

These molecules were tested against human ether-à-go-go-related gene (hERG) potassium channel (human, UniProt Q12809) (assay: primary screen, population patch clamp on CHO cells stably expressing hERG; higher = less effect of the substance).
Chain of human ether-à-go-go-related gene (hERG) potassium channel (Q12809 whole entry, looked up): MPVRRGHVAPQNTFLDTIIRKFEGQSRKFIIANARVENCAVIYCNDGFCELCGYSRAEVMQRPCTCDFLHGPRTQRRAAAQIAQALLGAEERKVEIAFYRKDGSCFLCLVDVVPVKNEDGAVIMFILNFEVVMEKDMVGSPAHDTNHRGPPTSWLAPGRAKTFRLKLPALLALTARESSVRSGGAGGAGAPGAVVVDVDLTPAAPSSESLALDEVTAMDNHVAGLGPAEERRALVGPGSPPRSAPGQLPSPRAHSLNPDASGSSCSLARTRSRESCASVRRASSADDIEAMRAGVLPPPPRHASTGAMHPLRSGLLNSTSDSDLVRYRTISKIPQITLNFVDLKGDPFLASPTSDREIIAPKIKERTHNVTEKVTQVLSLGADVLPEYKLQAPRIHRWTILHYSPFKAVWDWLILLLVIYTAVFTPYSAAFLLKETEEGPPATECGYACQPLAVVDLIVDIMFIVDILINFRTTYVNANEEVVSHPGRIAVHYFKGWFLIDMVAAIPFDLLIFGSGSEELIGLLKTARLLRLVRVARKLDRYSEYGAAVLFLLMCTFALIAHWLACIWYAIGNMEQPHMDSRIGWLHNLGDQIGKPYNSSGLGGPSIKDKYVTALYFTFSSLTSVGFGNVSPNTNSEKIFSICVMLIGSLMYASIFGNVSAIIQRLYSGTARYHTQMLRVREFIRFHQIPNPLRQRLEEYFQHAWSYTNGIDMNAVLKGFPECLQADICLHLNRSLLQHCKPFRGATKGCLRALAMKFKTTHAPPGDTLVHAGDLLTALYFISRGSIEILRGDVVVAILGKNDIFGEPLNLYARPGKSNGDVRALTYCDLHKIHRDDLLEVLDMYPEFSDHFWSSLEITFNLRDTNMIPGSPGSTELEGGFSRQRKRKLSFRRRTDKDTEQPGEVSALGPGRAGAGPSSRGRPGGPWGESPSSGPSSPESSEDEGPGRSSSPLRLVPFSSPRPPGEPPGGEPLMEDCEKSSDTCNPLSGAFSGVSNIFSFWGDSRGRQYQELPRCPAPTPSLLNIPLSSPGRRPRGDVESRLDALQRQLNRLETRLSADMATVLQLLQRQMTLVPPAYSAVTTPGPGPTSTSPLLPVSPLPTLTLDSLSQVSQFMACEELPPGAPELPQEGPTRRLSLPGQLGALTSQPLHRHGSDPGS
Description: Briefly, Chinese hamster ovary (CHO) cells stably expressing the hERG channel were dislodged from tissue culture flasks and dispensed into PPC plates. […] During the recording, background leak currents were estimated by a 100 ms step to -80 mV from an initial holding potential of -70 mV and subtracted from the subsequent current measurement. The campaign was conducted in two phases using slight differences in recording protocol. In the first phase, the initial voltage pulse used a 100 ms step to -30 mV from a holding potential of -70 mV, a 2 s conditioning step to +25 mV, and a 2 s test step to -30 mV. During the second phase of the screen, the potential during the conditioning step was raised to +45 mV. In both phases of the campaign, a secondary voltage pulse was applied using the same parameters as the second phase initial pulse. The initial and secondary pulses were applied in the absence of compound, and upon application of 1 μM and 10 μM test concentrations. Small molecule effects on hERG current density were quantified by […].

| SMILES | hERG current change (%, negative = inhibition) at 1uM [%] |
| --- | --- |
| CCCCCCCN1CCC(=O)N([C@H](CO)c2ccccc2)CC1 | -25.8 |
| Cc1nn(-c2cccc(Cl)c2)c2c1C(c1ccncc1)C(C#N)=C(N)O2 (stereo not drawn) | 5.94 |
| COc1cccc(CN2C(=O)[C@H]3Cc4c([nH]c5ccccc45)C(C)(C)N3C2=O)c1 | 15.2 |
| COc1ccc(-c2[nH]ncc2CN2CCCC(C(=O)c3ccc(OC)cc3OC)C2)cc1 (stereo not drawn) | -47.3 |
| O=c1ccc(-c2nc3cc(Cl)ccc3n2Cc2ccccc2)c[nH]1 | -45 |
| O=S(=O)(c1cccs1)N1CN(C2CCCCC2)c2nc3ccccc3nc21 | 0.376 |
| Cc1ccccc1N1C(=O)c2ccccc2NC1c1ccncc1 (stereo not drawn) | 13 |
| Cc1ccccc1C(=O)NC1CCN(C(=O)N2CCOCC2)CC1 | 12.6 |
| O=C(COc1ccccc1Cl)NC(=S)Nc1ccc(CN2CCOCC2)cc1 | 15.7 |
| COc1ccc(/C=C(\NC(=O)c2ccccc2)C(=O)N2CCN(C)CC2)cc1 | -75.2 |
| COc1ccc(CCN2CCCC(CN(C)C(=O)c3ccoc3C)C2)cc1 (stereo not drawn) | 18.4 |
| Cn1c(Nc2ccc(F)cc2)nc2ccccc21 | -77.5 |
| C=CCSc1nnc(Cn2c(=O)sc3ccccc32)n1C | -6.54 |
| CCN(c1ccccc1)S(=O)(=O)c1ccc(Cl)c(C(=O)NCC2CCCO2)c1 (stereo not drawn) | 2.1 |
| CCN(CC(=O)NCc1ccc(Cl)cc1)C(=O)/C=C/c1ccccc1 | -1.79 |
| COc1ccc(N=C2SCCCN2C)cc1.I | 15.8 |
| COc1ccc(CNC(=O)C(C)N2C(=O)NC(c3ccccc3)(c3ccccc3)C2=O)cc1 (stereo not drawn) | -56.1 |
| CC(=O)Nc1cccc(C(=O)OCC(=O)NC(C)c2ccc(F)cc2)c1 (stereo not drawn) | 16.1 |
| CCC(C)(C)NC(=O)C(c1ccco1)N(C(=O)Cn1nnc2ccccc21)c1ccc2c(c1)OCO2 (stereo not drawn) | 13.9 |
| O=c1[nH]c2ccccc2n1CCCN1CCC(n2c(=O)[nH]c3cc(Cl)ccc32)CC1 | -46.8 |
| O=C(O)CCC(=O)Nc1cccc(-c2csc(-c3ccccc3)n2)c1 | 4.25 |
| Cn1c(CCN2CCN(c3ccccn3)CC2)nc2cc(NC(=O)COc3ccccc3)ccc21 | -67 |
| Cc1cccc(NC(=O)c2c(C)nc3ccccn23)c1 | 3.98 |

| SMILES | hERG current change (%, negative = inhibition) at 1uM [%] |
| --- | --- |
| Cc1ccccc1C(=O)Nc1ccnn1C1CCN(Cc2cnn(C(C)C)c2)CC1 | -27.3 |
| CCOc1ccccc1CN1CCCC(C(=O)c2ccc(OC)c(OC)c2)C1 (stereo not drawn) | -51.1 |
| COc1cccc(-n2c(Cc3cc(=O)[nH]c(=O)[nH]3)nnc2SC(C)C)c1 | 2.56 |
| Cl.O=[N+]([O-])c1ccc(OCC(O)CNC2CCCC2)cc1 (stereo not drawn) | -30.3 |
| CCNC(=O)OCCC12CC3CC(CC(C3)C1)C2 | 11.6 |
| CCN1CCN(CCNC(=O)Nc2ccc([N+](=O)[O-])cc2)CC1 | 13.2 |
| COc1ccc(CCn2c(=N)c(C(=O)NCC3CCCO3)cc3c(=O)n4ccccc4nc32)cc1 (stereo not drawn) | -84.4 |
| Cn1c(CCN2CCOCC2)nc2cc(NC(=O)COc3ccc(Cl)cc3)ccc21 | 2 |
| O=C(/C=C/c1cccc(F)c1)N1CCN(c2ncccn2)CC1 | 12.4 |
| CC1(C)NC(=O)N(CC(=O)N2CCN(c3ccc([N+](=O)[O-])cc3)CC2)C1=O | -29.1 |
| CCOc1ccccc1OCC(=O)OCC(=O)c1c(N)n(CC(C)C)c(=O)n(C)c1=O | -9.86 |
| CS(=O)(=O)N(CC(=O)N1CCCCCC1)c1cccc([N+](=O)[O-])c1 | 2.29 |
| COc1ccc(O)c(C2(O)C(=O)c3ccccc3C2=O)c1 | 14.2 |
| CCN1CCN(c2nc(-c3ccccn3)nc3ccccc23)CC1 | -17.5 |
| CCN(CC)C(=O)C1CCN(S(=O)(=O)c2ccc3oc4ccccc4c3c2)CC1 | 16.7 |
| CCCc1cc(C(=O)N2CCCC(N3CCN(c4ccc(F)cc4)CC3)C2)no1 (stereo not drawn) | -74.1 |
| COCc1ccc(CN2CCCC(CCC(=O)NCc3cccc(OC)c3)C2)o1 (stereo not drawn) | 11 |
| O=C(c1ccc(C(F)(F)F)cc1)C1CCCN(C2CCSCC2)C1 (stereo not drawn) | -64.4 |
| COc1cc(NC(=O)CCS(=O)(=O)c2ccc3nc(C)sc3c2)cc(OC)c1OC | 15.8 |
| Cc1cc(C)nc(SCc2n[nH]c(=S)n2C)n1 | 7.9 |
| O=C(CN1CCN(Cc2ccccc2)CC1)Nc1ccccc1-c1ccccc1 | -39.6 |
| CCOc1cc([N+](=O)[O-])cc(/C=C2/NC(=O)N(Cc3ccccc3F)C2=O)c1O | 4.45 |
